In the library only some 10% were active in any assay of this set; here they are far more common.
KB-V1 MDR tox: qHTS assay for MDR1-selective chemotherapeutics: Primary screen using the drug-selected MDR subline cells KB-V1. Potency, µM (highest dose often 46.1 µM), usual class: cytotoxic. KB-V1 MDR cells viability, CellTiter-Glo, 72 h. actives 3.4% (n = 400,000). AID 1347076, 2019; also: % is scaled to controls: 0 for no effect and ±100 for the full control effect; nearly all actives have a fitted effect of over 60% in size
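Potencies derive from concentration-effect curves fitted to normalized luminescence (CellTiter-Glo) of KB-V1 cells treated for 72 h at 37 degrees C in phenol-red-free DMEM containing 10% FBS.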
SW480 rereplic: A quantitative high throughput screen for small molecules that induce DNA re-replication in SW480 colon adenocarcinoma cells; SW480 DNA re-replication, Hoechst DNA content imaging, 48 h; Potency, µM (series often up to 46.1 µM), inactives show top-dose re-replication activation, hits mostly activators; actives 1.8% (n = 340,000); also: % of control where 0% means no effect; nearly all actives have a fitted effect of over 55% in size
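Quantitative HTS format with DMSO vehicle controls; 48 hr drug incubation at 37 C, then 40 min Hoechst staining and scanning imager measurement at 405 nm excitation.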
Gal4-VP16 FLuc: VP16 counterscreen qHTS for inhibitors of ROR gamma transcriptional activity; Drosophila S2 Gal4-VP16 UAS-luciferase, luminescence, 20 h; Potency, µM (highest dose often 53.6 µM), for the others: top-dose activity, negative = inhibition, usual class: inhibitors; actives 3.5% (n = 310,000); AID 2546, 2010;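 also: Gal4-VP16 expression switched on by copper sulfate through the metallothionein promoter; % is scaled to controls: 0 for no effect and ±100 for the full control effect; nearly all actives have a fitted effect of over 50% in size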
KB-3-1 cytotox: qHTS assay for MDR1-selective chemotherapeutics: Primary screen using the parental adenocarcinoma cell KB-3-1. actives 1.4% (n = 400,000). Potency, µM (doses to about 46.1 µM), actives largely listed as cytotoxic. AID 1347075, 2019. KB-3-1 viability, CellTiter-Glo ATP luminescence, 72 h; also: % is scaled to controls: 0 for no effect and ±100 for the full control effect; nearly all actives have a fitted effect of over 60% in size
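Using CellTiter-Glo luminescence, growth of non-resistant KB-3-1 adenocarcinoma cells is assessed 72 h after pin-tool compound addition at 37 °C. Normalized responses across the concentration series yield fitted curves.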
MCF10A rerep: A quantitative high throughput screen for small molecules that induce DNA re-replication in MCF 10a normal breast cells; MCF 10A DNA re-replication, Hoechst nuclear intensity, 48 h; Potency, µM (titrated, usually from 46.1 µM), for inactives: at the highest dose activity, positive = re-replication, hits mostly activators; actives 2.9% (n = 350,000); AID 624296, 2012; also: % of control where 0% means no effect; nearly all actives have a fitted effect of over 50% in size
RORg inh: qHTS for inhibitors of ROR gamma transcriptional activity | Nuclear receptor ROR-gamma (Mus musculus), P51450 | Drosophila S2 Gal4-RORgamma UAS-luciferase reporter, 20 h | Potency, µM (series often up to 53.6 µM), for inactives: at the top dose activity change, negative = inhibition, hits mostly inhibitors | actives 5.4% (n = 310,000); also: % is scaled to controls: 0 for no effect and ±100 for the full control effect; nearly all actives have a fitted effect of over 60% in size
Target sequence (P51450 whole entry, looked up, the tested form may be a part): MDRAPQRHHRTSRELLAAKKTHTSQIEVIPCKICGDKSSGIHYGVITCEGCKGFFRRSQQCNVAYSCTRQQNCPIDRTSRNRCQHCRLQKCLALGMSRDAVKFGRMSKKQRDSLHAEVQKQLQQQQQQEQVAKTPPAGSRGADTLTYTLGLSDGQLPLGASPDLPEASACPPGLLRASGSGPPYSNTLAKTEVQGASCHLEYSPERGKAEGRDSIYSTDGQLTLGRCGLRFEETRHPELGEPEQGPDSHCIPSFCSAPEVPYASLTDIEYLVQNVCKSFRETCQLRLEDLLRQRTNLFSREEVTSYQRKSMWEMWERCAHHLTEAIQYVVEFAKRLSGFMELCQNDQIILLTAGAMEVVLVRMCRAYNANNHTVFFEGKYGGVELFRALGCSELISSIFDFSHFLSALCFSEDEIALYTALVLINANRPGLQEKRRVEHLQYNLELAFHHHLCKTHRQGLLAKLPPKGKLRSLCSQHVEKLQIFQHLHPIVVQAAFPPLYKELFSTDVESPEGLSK
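ROR gamma transcriptional activity was tracked as Gal4-UAS luciferase output in stably transfected Drosophila Schneider cells, with compound added 1 hr before 700 uM copper sulfate induction and a 20 hr ambient-temperature incubation.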
An asterisk follows results filed as active; i = inactive; ? = inconclusive; . = not tested or not shown; [ ] = dose if it differs, or a comment. Calls follow the shape of the dose curve; as a rule, active = well fitted curve in the direction sought with a large enough effect; inconclusive = small, poorly fitted or top-dose-only effect, or another doubt; inactive = no such curve, though single readings can be large; an effect the other way counts as inactive or inconclusive. Potency is read from the fitted curve at half-maximal effect.

SMILES | KB-V1 MDR tox | SW480 rereplic | Gal4-VP16 FLuc | KB-3-1 cytotox | MCF10A rerep | RORg inh
CCN(CC)S(=O)(=O)c1ccc(N2CCCC2)c(NC(=O)c2c(-c3ccccc3)noc2C)c1 | i | 9% | 1% | i | -2% | 24%
COc1ccc(-c2c(C#N)c(SCC(=O)Nc3ccc(Br)cc3)nc(C)c2C(=O)Nc2ccccc2)cc1 | i | . | . | i | . | .
COc1ccc(N=NC2C(=O)N(c3ccccc3)N=C2C)cc1 (centres undefined) | i | -15% | -6% | i | -6% | -34%
O=C1c2[nH]nc(-c3ccccc3)c2C(c2ccccc2)N1c1cccc(C(F)(F)F)c1 (centres undefined) | 16µM* | . | . | ? | . | .
Cc1cc(Cl)ccc1NC(=S)NCc1ccc(S(N)(=O)=O)cc1 | i | -31% | 4% | i | -35% | 4%
CCOC(=O)c1c(C)[nH]c(C(=O)OCC(=O)NC(C)C)c1C | 23µM* | -6% | 14% | i | 0% | -1%
O=C(NCc1nnc(SCc2ccc(F)cc2)n1-c1ccc(F)cc1)C12CC3CC(CC(C3)C1)C2 | ? | 0% | -6% | 23µM* | 9% | 11%
CC[C@H](C)[C@H](N)C(=O)N[C@@H](CC(N)=O)C(=O)N1CCC[C@H]1C(=O)N[C@H](C(=O)N[C@@H](Cc1ccc(O)cc1)C(=O)N[C@@H](CCCN=C(N)N)C(=O)N[C@@H](CC(C)C)C(=O)N[C@@H](CCCN=C(N)N)C(=O)N[C@@H](Cc1ccc(O)cc1)C(N)=O)[C@@H](C)CC | . | . | 3% | . | . | -18%
CC1(C)N=C(SCC(=O)Nc2ccc(Cl)cc2Cl)C(c2ccccc2)=N1 | 21µM* | 3% | 2% | i | ? | 13%
COc1cc(-c2nnc(SCC(=O)c3cc(C)n(CC4CCCO4)c3C)o2)cc(OC)c1OC (centres undefined) | 18µM* | 10% | -7% | i | 23% | 28%
COc1ccc(-n2c(C)cc(C(=O)CN3C(=O)c4ccccc4C3=O)c2C)cc1 | i | 2% | -11% | i | 1% | ?
CC(C)C(=O)NC(C)C(c1cccs1)N1CCN(c2ccccc2)CC1 (centres undefined) | 13µM* | -5% | 21% | i | 10% | 2%
Cn1c(-c2ccc3c(c2)OCO3)cnc1NC(=O)CCC(=O)NCCc1ccccc1 | i | 3% | 5.6µM* | i | 1% | 3.2µM*
O=C(COc1cc2oc(=O)c3c(c2cc1Cl)CCC3)NCCCn1ccnc1 | i | -8% | -5% | i | 23µM* | -13%
CC(C)(C)c1ccc(CC(=O)N2CCC2(C)C(=O)NCc2ccc(Cl)cc2)cc1 (centres undefined) | 21µM* | . | . | ? | . | .
Cc1nn(CCc2n[nH]c(=S)n2-c2ccc(F)c(Cl)c2)c(C)c1[N+](=O)[O-] | i | -5% | ? | ? | -3% | 7.1µM*
CCc1ccccc1NC(=O)CN1C(=O)C2CCCN2c2ccc(S(=O)(=O)N(CC)CC)cc21 (centres undefined) | i | . | . | i | . | .
COCCNC(=S)NC1CC2CCCC(C1)N2Cc1cccs1 (centres undefined) | i | 7% | -1% | i | 3% | ?
CCCN1C=CC(=C2C(=O)c3ccccc3C2=O)C=C1 | 2.9µM* | -7% | 0.25µM* | ? | 15% | 1.1µM*
CCOc1ccc(OCC)c(NC(=O)C2CCN(S(=O)(=O)c3ccc(Br)s3)CC2)c1 | i | . | . | i | . | .
CCCCCCC(O)(c1ccc(OC)cc1)C(CN1CCOCC1)c1ccccc1 (centres undefined) | ? | ? | -17% | 18µM* | ? | 27%
CCCCN(CC)C(=O)CSc1nc2ccccc2c(=O)n1Cc1ccco1 | i | . | . | i | . | .
COc1cc2[nH]c(=S)n(C3CCN(Cc4ccccc4)CC3)c(=O)c2cc1OC | ? | -4% | ? | i | -1% | ?
Cc1cccc(C(=O)c2cnc3ccccc3c2-c2ccccc2)c1 | ? | 7% | 10µM* | i | 23µM* | ?
Cc1ccc(NC(=O)CN2C(=O)NC3(CCCCCCC3)C2=O)cc1C | 23µM* | -5% | . | i | -1% | .
SMILES | KB-V1 MDR tox | SW480 rereplic | Gal4-VP16 FLuc | KB-3-1 cytotox | MCF10A rerep | RORg inh
CCc1nc(SCC(=O)NCCc2ccccc2)c2oc3ccccc3c2n1 | 18µM* | 0% | 1% | i | 9% | -37%
COc1cccc(/C=C/C(=O)c2ccc(NS(=O)(=O)c3ccc(C)cc3)cc2)c1 | ? | ? | ? | i | 5.8µM* | -7%[10 µM]
Cc1ccc(-c2cn(S(=O)(=O)c3ccc(C)cc3)nc2N)cc1 | 13µM* | -3% | 2% | i | ? | -19%
COC(=O)c1c(SC)nc2ccccc2c1OCc1ccccc1Cl | i | . | . | i | . | .
Cc1ccn2c(Nc3ccccc3)c(-c3ccccn3)nc2c1 | ? | ? | -16% | ? | 16µM* | 16µM*
CCc1nc(SCC(=O)N2CCN(C(=O)c3ccco3)CC2)c2c3c(sc2n1)CCCC3 | ? | 3% | 3% | i | ? | 3%
COc1ccc(-c2nc3cnc(N4CCN(C)CC4)nc3n(Cc3cccc(OC)c3)c2=O)cc1 | . | . | -6% | . | . | -19%
CC(C)C(=O)NCCc1nc2ccccc2n1CCc1ccccc1 | i | -3% | -2% | i | 2% | -22%
CN(CC(=O)Nc1ccccc1Cl)C(=O)COC(=O)c1ccc(Cl)nc1 | i | -3% | . | i | 2% | .
C/C(=N\NC(=O)c1cc(-c2ccncc2)nc2ccccc12)c1ccc(N2CCOCC2)cc1 | i | -22% | -1% | i | 5.8µM* | -38%
CCC(=O)N1c2ccccc2CC1C(=O)NCCN1CCN(c2cc(Cl)ccc2C)CC1 (centres undefined) | i | . | . | i | . | .
COc1ccc(S(=O)(=O)N2CCCCC2)cc1NC(=O)Cc1ccsc1 | . | 5% | . | . | ? | .
CCC1CCCCN1CCCNC(=O)c1cc2c(=O)oc3ccc(C)cc3c2s1 (centres undefined) | i | 110% | -7% | i | 16% | -10%
Cc1nn(CCC(=O)O)c2nc(-c3cccnc3)cc(C(F)(F)F)c12 | i | 3% | -3% | i | 0% | 33%
Cc1ccc(C(=O)N(Cc2ccccc2)C(C)(C)C)cc1C | i | -3% | 0% | i | 23µM* | ?
Cn1cccc1C(=O)N1CCC2(CCCN(c3ccncc3)C2)CC1 | . | . | 9% | . | . | 10%
COc1ccc(Cl)cc1NC(=O)C/C(C)=N/NC(=O)c1ccccc1Cl | i | -1% | 13µM* | i | ? | 20%[1.91 µM]
Cc1ccc2[nH]c3c(=O)n(N)c(C)nc3c2c1 | i | 6.5µM* | -9% | i | 31% | 0%
Cc1ccc(NC(=O)Cn2c(=O)oc3cc(S(=O)(=O)N4CCCCCC4)ccc32)cc1Cl | i | . | . | i | . | .
CCc1cc(C(=O)N/N=C/c2ccc(O)cc2)c2ccccc2n1 | i | ? | 6% | ? | 23µM* | 5%

Screening results (PubChem)
